19 compounds from PubChem BioAssay can be followed below.

Assay [1] can be described thus: human hepatoma cell viability loss – ATP luminescence, cytotoxicity control for P. falciparum antimalarial project, primary screen (AID 2303;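 active means inhibition above 50%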;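 further: 0% = DMSO wells and 100% = digitonin-killed cells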). The conditions noted are these: HepG2 viability, 24-48 h, at 10 µM, active compounds read high.
Assay [2] has as its target L-lactate dehydrogenase (Plasmodium falciparum (isolate CDC / Honduras)) (UniProt Q27743). As to the kind of experiment: PfLDH activity inhibition – cell lysate, 3D7 strain, counter-screen for P. falciparum growth inhibition project (AID 2304).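 Further: 0% = vehicle and 100% = reference inhibitor.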 The conditions noted are these: P. falciparum 3D7 crude extract, LDH APAD/NBT absorbance; at 2 µM; active compounds read high. (In general: A counterscreen serves to expose hits that act by an unwanted route or on another target.)

Assay [3] can be described thus: inhibition of 3D7 malaria parasite growth – strain 3D7 (AID 2306).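 Further: 0% = DMSO wells and 100% = chloroquine plus artemisinin control wells.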 The settings on record: P. falciparum 3D7 erythrocytic growth, LDH absorbance, 72 h; at 2 µM; active compounds read high.
Assay [4] concerns the target Calcium-dependent protein kinase 1 (Plasmodium falciparum (isolate 3D7)) (UniProt P62344). Kind of assay: PfCDPK1 kinase inhibitors, biochemical, TCAMS library (AID 1159585; cut-off not given, nearly all actives have IC50 up to about 0.98 µM;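 further: inhibitors leave more ATP so luminescence rises with inhibition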). The conditions noted are these: recombinant PfCDPK1, Kinase-Glo ATP depletion luminescence.
Assay [5] deals with Plasmodium falciparum protein kinase 6 (PK6, PF3D7_1337100) (UniProt Q8IDW1). As to the kind of experiment: PfPK6 kinase inhibitors, biochemical, TCAMS library (AID 1159586). The conditions noted are these: recombinant PfPK6, Kinase-Glo ATP depletion luminescence. Background: Kinase-Glo measures the ATP left after a reaction by luminescence.
Sequence of Plasmodium falciparum protein kinase 6 (PK6, PF3D7_1337100) (Q8IDW1 1-305): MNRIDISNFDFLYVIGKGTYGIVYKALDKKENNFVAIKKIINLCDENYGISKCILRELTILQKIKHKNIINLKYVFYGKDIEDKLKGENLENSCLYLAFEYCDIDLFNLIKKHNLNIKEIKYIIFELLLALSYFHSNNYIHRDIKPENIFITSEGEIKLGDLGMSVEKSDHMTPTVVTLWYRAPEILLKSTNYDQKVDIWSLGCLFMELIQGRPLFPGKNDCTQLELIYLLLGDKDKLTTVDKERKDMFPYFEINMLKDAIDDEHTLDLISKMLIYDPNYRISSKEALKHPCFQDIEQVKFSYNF
For assay [6], the target named is Protein kinase 7 (PK7), Plasmodium falciparum 3D7 (PF3D7_0213400) (UniProt Q7YTF7). As to the kind of experiment: inhibition of Plasmodium PK7 catalytic activity – biochemical, TCAMS antimalarial set, Kinase-Glo luminescence (AID 1159587). The conditions noted are these: recombinant PfPK7, Kinase-Glo ATP depletion luminescence.
Sequence of Protein kinase 7 (PK7), Plasmodium falciparum 3D7 (PF3D7_0213400) (Q7YTF7 1-343): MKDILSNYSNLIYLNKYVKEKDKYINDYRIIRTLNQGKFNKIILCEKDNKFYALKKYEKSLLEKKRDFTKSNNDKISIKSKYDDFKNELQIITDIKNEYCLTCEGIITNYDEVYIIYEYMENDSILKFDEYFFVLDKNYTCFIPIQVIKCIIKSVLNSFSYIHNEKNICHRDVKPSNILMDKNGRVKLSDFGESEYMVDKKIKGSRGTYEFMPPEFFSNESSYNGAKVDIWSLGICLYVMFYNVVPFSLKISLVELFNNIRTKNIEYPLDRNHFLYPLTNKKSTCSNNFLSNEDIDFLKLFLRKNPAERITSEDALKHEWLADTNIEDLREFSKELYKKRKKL
The target of assay [7] is Calcium-dependent protein kinase 4 (Plasmodium falciparum (isolate 3D7)) (UniProt Q8IBS5). Kind of assay: PfCDPK4 kinase inhibitors, biochemical, TCAMS library (AID 1159588; cut-off not given, nearly all actives have IC50 up to about 0.91 µM). The settings on record: recombinant PfCDPK4, Kinase-Glo ATP depletion luminescence.
Sequence of Calcium-dependent protein kinase 4 (Plasmodium falciparum (isolate 3D7)) (Q8IBS5 whole entry, looked up): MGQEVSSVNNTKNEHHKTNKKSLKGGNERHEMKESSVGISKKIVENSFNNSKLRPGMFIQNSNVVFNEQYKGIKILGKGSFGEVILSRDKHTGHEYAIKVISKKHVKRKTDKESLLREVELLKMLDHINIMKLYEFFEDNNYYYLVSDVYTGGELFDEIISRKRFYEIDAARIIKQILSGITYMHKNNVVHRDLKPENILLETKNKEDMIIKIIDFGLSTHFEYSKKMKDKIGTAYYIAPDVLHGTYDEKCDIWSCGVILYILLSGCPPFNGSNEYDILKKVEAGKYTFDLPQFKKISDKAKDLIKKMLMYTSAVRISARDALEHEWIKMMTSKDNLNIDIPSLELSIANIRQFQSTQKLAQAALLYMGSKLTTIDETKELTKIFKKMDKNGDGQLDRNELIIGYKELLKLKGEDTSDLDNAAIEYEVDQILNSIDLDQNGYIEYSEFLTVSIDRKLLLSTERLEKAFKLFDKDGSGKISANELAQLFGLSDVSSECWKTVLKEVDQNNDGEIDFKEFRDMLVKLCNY
The nature of assay [8]: antimalarial activity against Dd2 strain (AID 2302;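 active means growth inhibition above 50% at the single 2 µM test dose, taken to imply half-maximal potency below 2 µM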;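 further: 0% = DMSO untreated growth and 100% = chloroquine plus artemisinin killed control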). The conditions noted are these: P. falciparum Dd2 in RBCs, LDH growth readout, 72 h; at 2 µM; active compounds read high.

A number with no mark means an inactive call. For some of these results: Results with a measured potency or affinity are listed apart. Activity calls are given as the source filed them. Unless noted, how the calls were made is not given here.

Sequence of Calcium-dependent protein kinase 1 (Plasmodium falciparum (isolate 3D7)) (P62344 whole entry, looked up): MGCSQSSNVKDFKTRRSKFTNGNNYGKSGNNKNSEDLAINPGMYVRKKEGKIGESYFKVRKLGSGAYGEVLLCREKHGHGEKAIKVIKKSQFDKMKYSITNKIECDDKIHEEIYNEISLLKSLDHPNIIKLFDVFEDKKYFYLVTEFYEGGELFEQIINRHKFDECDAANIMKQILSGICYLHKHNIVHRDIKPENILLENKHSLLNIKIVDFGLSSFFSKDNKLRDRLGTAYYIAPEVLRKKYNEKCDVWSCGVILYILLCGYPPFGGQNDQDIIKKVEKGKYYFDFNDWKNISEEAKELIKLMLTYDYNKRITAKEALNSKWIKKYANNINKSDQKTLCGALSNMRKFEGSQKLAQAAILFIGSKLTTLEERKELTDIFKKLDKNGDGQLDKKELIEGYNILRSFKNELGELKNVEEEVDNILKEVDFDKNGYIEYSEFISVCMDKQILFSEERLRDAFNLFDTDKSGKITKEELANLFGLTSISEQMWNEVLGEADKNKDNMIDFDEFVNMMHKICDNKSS
Sequence of L-lactate dehydrogenase (Plasmodium falciparum (isolate CDC / Honduras)) (Q27743 whole entry, looked up): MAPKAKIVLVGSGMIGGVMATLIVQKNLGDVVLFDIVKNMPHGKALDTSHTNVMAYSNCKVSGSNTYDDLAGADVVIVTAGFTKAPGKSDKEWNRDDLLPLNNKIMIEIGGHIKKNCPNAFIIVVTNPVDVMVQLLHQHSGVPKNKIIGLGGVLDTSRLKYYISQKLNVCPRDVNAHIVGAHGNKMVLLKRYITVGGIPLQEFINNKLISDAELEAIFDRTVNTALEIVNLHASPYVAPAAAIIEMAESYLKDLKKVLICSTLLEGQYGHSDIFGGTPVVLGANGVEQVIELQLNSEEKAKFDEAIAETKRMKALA

One may read the inhibition as the drop in the measured response relative to a control, in per cent. As for `O=C(NCCCCN1CCC(c2ccc3c(c2OCCOCCO)CCCC3)CC1)c1ccc(-c2ccc(C(F)(F)F)cc2)cc1`, the inhibition in assay [1] is 44%; in assay [2] it was -5%. For the same compound, in assay [3], the growth inhibition was 97% (active). Moreover, the outcome in assay [4], in assay [5], in assay [6] and in assay [7] was inactive.

On to `COc1ccc(-c2cnc(N)nc2N)cc1Cl`, for which the figures for the growth inhibition in assay [8] and in assay [3] were 1% and 84% (active), respectively. Further, the inhibition in assay [2] was 4%. For the same compound, the result in assay [4], in assay [5], in assay [6] and in assay [7] was inactive.

As for `O=C(Nc1ccc(OC2CCN(CC3CC3)CC2)c(Cl)c1)c1ccc2ncccc2c1`, the values for the inhibition in assay [1] and in assay [2] were 19% and -2%, respectively. Besides, in assay [3], the growth inhibition is 84% (active). In addition, the outcome in assay [4], in assay [5], in assay [6] and in assay [7] was inactive.

With `COc1ccc2c(OC)cccc2c1CNCCCCCCNCc1c(OC)ccc2c(OC)cccc12`, the growth inhibition in assay [8] was 28%; in assay [3], 92% (active). Further, in assay [2], the inhibition is -5%. Besides, the result in assay [4], in assay [5], in assay [6] and in assay [7] was inactive.

With `Cc1cc2c(cc1C(F)(F)F)N(C(=O)Nc1ccc(C(=O)NCCN3CCCC3)cc1)CC2`, the inhibition is 10% in assay [1] and 3% in assay [2]. In assay [3], the growth inhibition is 100% (active). Moreover, the result in assay [4], in assay [5], in assay [6] and in assay [7] was inactive.

Regarding `CO/N=C(\C)c1ccc2c(c1)CCN(CCC1CCC(NC(=O)c3cccc(-c4noc(C)n4)c3)CC1)CC2` (stereo not drawn), the inhibition in assay [1] was 42%; in assay [2], -1%. Besides, in assay [3], the growth inhibition is 90% (active). Moreover, the result in assay [4], in assay [5], in assay [6] and in assay [7] was inactive.

As for `COc1cccc(-c2nc(Nc3ccncc3)c3ncn(C)c3n2)c1`, the values for the inhibition in assay [1] and in assay [2] were 14% and -1%, respectively. Moreover, the growth inhibition in assay [3] was 94% (active). For the same compound, the result in assay [4], in assay [5], in assay [6] and in assay [7] was inactive.

As to `Cc1cccc(Cn2ccc3c4c(N)nc(N)nc4ccc32)c1`, the growth inhibition was 98% (active) in assay [8] and 95% (active) in assay [3]. Moreover, the inhibition in assay [2] is 1%. Further, the outcome in assay [4], in assay [5], in assay [6] and in assay [7] was inactive.

As to `COc1cc(OC)cc(C(=O)Nc2nc(-c3ccc(NC(=O)c4ccccc4)cc3)cs2)c1`, the inhibition in assay [1] was 16%; in assay [2], -1%. Further, the growth inhibition in assay [3] was 88% (active). For the same compound, the outcome in assay [4], in assay [5], in assay [6] and in assay [7] was inactive.

Consider `COc1cc(Cc2cnc(N)nc2N)cc(OCCCCNS(=O)(=O)C(F)(F)F)c1OC`, for which the growth inhibition is -5% in assay [8] and 84% (active) in assay [3]. Besides, in assay [2], the inhibition is 7%. Further, the outcome in assay [4], in assay [5], in assay [6] and in assay [7] was inactive.

For `O=C(Nc1cccc(Cl)c1)c1cc2ccccc2cc1O`, the inhibition in assay [1] is 4%; in assay [2], -8%. For the same compound, in assay [3], the growth inhibition was 97% (active). Besides, the result in assay [4], in assay [5], in assay [6] and in assay [7] was inactive.

For `CC(CC1CCCCC1)NCc1ccccc1OCCC(=O)N1CCCC1C(N)=O` (stereo not drawn), the inhibition in assay [1] was 5%; in assay [2] it was 8%. For the same compound, in assay [3], the growth inhibition is 97% (active). For the same compound, the outcome in assay [4], in assay [5], in assay [6] and in assay [7] was inactive.

Turning to `Cc1ccc(-c2cnc3[nH]cc(-c4ccc(C(=O)O)c(C)c4)c3c2)cc1C`, the inhibition in assay [1] was 37%; in assay [2], 0%. In assay [3], the growth inhibition was 96% (active). Further, the result in assay [4], in assay [5], in assay [6] and in assay [7] was inactive.

For the compound `Cc1ccccc1Oc1ccc(Nc2ccnc(Nc3cccc(C(N)=O)c3)n2)cc1C(F)(F)F`, the inhibition in assay [1] is 9%; in assay [2], -1%. In assay [3], the growth inhibition is 81% (active). In addition, the result in assay [4], in assay [5], in assay [6] and in assay [7] was inactive.

Regarding `C=CC(C)C1OC(=O)c2cc(OC)cc(OC)c21` (stereo not drawn), the inhibition in assay [1] was 100% (active); in assay [2] it was -4%. Also, the growth inhibition in assay [3] is 100% (active). The result in assay [4], in assay [5], in assay [6] and in assay [7] was inactive.

Consider `CCN(CC)CCCN(C(=O)Nc1cc(F)cc(F)c1)c1nc(-c2ccc(F)cc2)cs1`, for which the inhibition is 27% in assay [1] and 0% in assay [2]. For the same compound, the growth inhibition in assay [3] was 82% (active). Also, the result in assay [4], in assay [5], in assay [6] and in assay [7] was inactive.

`CC(C)(C)c1cc(Cl)cc(C(=O)Nc2cc([N+](=O)[O-])ccc2Cl)c1O`: the inhibition in assay [1] was 79% (active); in assay [2] it was 2%. The growth inhibition in assay [3] is 91% (active). The result in assay [4], in assay [5], in assay [6] and in assay [7] was inactive.

As for `CN(C)c1ccc(NC(=O)Nc2ccnc3ccccc23)cc1Br`, the inhibition in assay [1] was 21%; in assay [2], 3%. For the same compound, the growth inhibition in assay [3] was 98% (active). Moreover, the result in assay [4], in assay [5], in assay [6] and in assay [7] was inactive.

For `COc1cccc(-c2cc3c(NCc4ccncc4)nccc3s2)c1`, the figures for the inhibition in assay [1] and in assay [2] were 0% and -2%, respectively. The growth inhibition in assay [3] was 87% (active). Further, the result in assay [4], in assay [5], in assay [6] and in assay [7] was inactive.
